Results filed as inconclusive are left out. Some structures have more than one record in an assay (separate samples or runs), and their calls can disagree. Active and inactive are the calls of the source. How the source made its calls, unless noted: active means hit-call score of the fitted dose curve at least 0.9, where 1 is the maximum; inactive means score below 0.9.
Legend:
[1] = ATG_NFI_CIS: Attagene CIS-FACTORIAL HepG2 Assay for human Nuclear Factor I (NFI) (AID 2282989); conditions: HepG2 cis-regulatory reporter, NFI response element transcription; actives raise or lower the signal
Method in brief: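 Transfected HepG2 liver cells, exposed 24 h, supplied total RNA for oligo(dT) reverse transcription and reporter-specific PCR. Labelled, HpaI-cut fragments were sized by capillary electrophoresis; DMSO set the baseline for bidirectional fitting.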

[2] = target: Myc proto-oncogene protein (Homo sapiens) (UniProt P01106); assay: ATG_Myc_CIS: Attagene CIS-FACTORIAL HepG2 Assay for human Myelocytomatosis (Myc) Proto-Oncogene Transcription Factor (AID 2282990); conditions: HepG2, Attagene cis-reporter transcription factor activity; actives raise or lower the signal
Method in brief: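 HepG2, transient MRTU transfection (cis promoters, endogenous TFs); 24 h dosing; TriZol RNA → oligo(dT) RT → PCR → 6-FAM primer extension → HpaI cut → CE. Bidirectional fit vs DMSO.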

[3] = ATG_NF_kB_CIS: Attagene CIS-FACTORIAL HepG2 Assay for human Nuclear Factor Kappa B (NF-kB) (AID 2282991); conditions: HepG2 Attagene cis-factorial NF-kB reporter mRNA; actives raise or lower the signal
Method in brief: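 Fluorescence of labelled RT-PCR products separated by capillary electrophoresis gives reporter mRNA levels from transfected HepG2 cells exposed 24 h; values are fitted in both directions relative to DMSO.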

[4] = ATG_NRF2_ARE_CIS: Attagene CIS-FACTORIAL HepG2 Assay for human Nuclear Factor Erythroid 2 Related Factor 2 (NFR2) response to Antioxidant Response Elements (ARE) (AID 2282992); conditions: HepG2 Attagene ARE/NRF2 reporter, transcription factor activity; actives raise or lower the signal
Method in brief: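 Cis-factorial assay: transfected HepG2 reporter library, 24 h dosing, mRNA readout via RT-PCR/CE; DMSO-referenced bidirectional analysis.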

[5] = ATG_Oct_MLP_CIS: Attagene CIS-FACTORIAL HepG2 Assay for human Octamer-Binding Transcription Factor (Oct) (AID 2282993); conditions: HepG2 Attagene cis-factorial Oct reporter, mRNA; actives raise or lower the signal
Method in brief: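 Using HepG2 cells bearing transfected cis-reporter constructs, mRNA induction was read after 24 h by fluorescent RT-PCR and capillary electrophoresis, with DMSO defining baseline for gain- or loss-of-signal fits.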

[6] = target: Cellular tumor antigen p53 (Homo sapiens) (UniProt P04637); assay: ATG_p53_CIS: Attagene CIS-FACTORIAL HepG2 Assay for human p53 Transcription Factor (AID 2282994); conditions: HepG2 p53 cis-element reporter, Attagene mRNA; actives raise or lower the signal
Method in brief: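 Using HepG2 hepatoma cells carrying cis-acting multiplexed reporters, mRNA induction is detected after a 24 h exposure. Gain- and loss-of-signal responses are fitted relative to DMSO-treated cells.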

[7] = BSK_3C_TissueFactor: BioMAP Diversity Plus: 3C Assay for Tissue Factor Biomarker Activity (AID 2282997); conditions: BioMAP 3C HUVEC, tissue factor biomarker readout; actives raise or lower the signal
Method in brief: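 Primary human umbilical vein endothelial cells in the 3C system were exposed to test chemical for 24 h, then Tissue Factor measured by ELISA. Activity was fitted bidirectionally against DMSO as negative control and baseline.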

[8] = BSK_3C_uPAR: BioMAP Diversity Plus: 3C Assay for Urokinase-type plasminogen activator receptor (uPAR) Biomarker Activity (AID 2282998); conditions: BioMAP 3C HUVEC, uPAR biomarker ELISA; actives raise or lower the signal
Method in brief: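 In this endothelial cell-based assay, human umbilical vein primary cells were treated with chemicals and harvested at 24 h. uPAR was quantified using ELISA, with gains or losses fitted relative to DMSO controls.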

[9] = BSK_3C_VCAM1: BioMAP Diversity Plus: 3C Assay for Vascular cell adhesion molecule 1 (VCAM1) Biomarker Activity (AID 2282999); conditions: BioMAP 3C HUVEC, VCAM1 ELISA, cytokine-stimulated; actives raise or lower the signal
Method in brief: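 Endothelial cells from human umbilical vein are treated with test chemical. At 24 h, VCAM-1 is measured by ELISA, and responses in either direction are fitted relative to DMSO.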

[10] = BSK_4H_Eotaxin3: BioMAP Diversity Plus: 4H Assay for Eotaxin 3 Biomarker Activity (AID 2283000); conditions: primary human endothelial cells (HUVEC); actives raise or lower the signal;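 on outcome: CCL26 protein level quantified by ELISA in parallel with SRB cytotoxicity check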
Method in brief: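 HUVEC, 24 h post-dose, ELISA for Eotaxin-3/CCL26. Gain or loss of signal fitted bidirectionally vs DMSO baseline.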

[11] = read-out: Intercellular Adhesion Molecule 1 (ICAM1), ICAM1 (gene 3383); assay: BSK_3C_ICAM1: BioMAP Diversity Plus: 3C Assay for Intercellular Adhesion Molecule 1 (ICAM1) Biomarker Activity (AID 2283003); conditions: primary human endothelial cells (HUVEC); actives raise or lower the signal
Method in brief: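 Human vascular endothelial primary cells, 3C conditions, 24 h treatment. ICAM-1 by ELISA.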

[12] = target: human Retinoic Acid Receptor beta (RARb), RARB (gene 5915) (UniProt P10826); assay: ATG_RARb_TRANS: Attagene TRANS-FACTORIAL HepG2 Assay for human Retinoic Acid Receptor beta (AID 2283004; active means hit-call score of the fitted dose curve at least 0.9, where 1 is the maximum)
Method in brief: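 HepG2 cells transiently transfected with multiplexed GAL4-UAS reporter units expressing chimeric NR–Gal4 fusions; 24 h compound exposure. Reporter mRNA quantified by RT-PCR, 6-FAM labelling, HpaI digestion and capillary electrophoresis; gain-of-signal fitted against DMSO baseline.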

[13] = BSK_3C_Proliferation: Cell Proliferation Assessment in the BioMAP Diversity Plus: 3C Assay (AID 2283006); conditions: primary human endothelial cells (HUVEC);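 on AC50: potency may reflect either rise or fall in cell number versus DMSO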
Method in brief: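 Proliferation of human vascular endothelial primary cells after 48 h dosing, quantified as SRB-stained protein at 560 nm relative to DMSO.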

[14] = target: Peroxisome proliferator-activated receptor gamma (Homo sapiens) (UniProt P37231); assay: ATG_PPARg_TRANS: Attagene TRANS-FACTORIAL HepG2 Assay for human Peroxisome Proliferator-activated Receptor-gamma (PPARg) (AID 2283007; active means hit-call score of the fitted dose curve at least 0.9, where 1 is the maximum)
Method in brief: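 Twenty-four hours after chemical dosing of transiently transfected HepG2 cells, isolated RNA was converted to cDNA, reporter sequences amplified and 6-FAM-labelled, then HpaI-digested and analysed by capillary electrophoresis. Signal increase against DMSO was fitted.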

[15] = target: Nuclear receptor subfamily 1 group I member 2 (Homo sapiens) (UniProt O75469); assay: ATG_PXR_TRANS: Attagene TRANS-FACTORIAL HepG2 Assay for human Pregnane X Receptor (PXR) (AID 2283008; active means hit-call score of the fitted dose curve at least 0.9, where 1 is the maximum)
Method in brief: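 Fluorescence intensity of FAM-labelled, HpaI-digested reporter amplicons, separated by capillary electrophoresis, quantifies induction. HepG2 cells with PXR-Gal4 trans-reporter system were exposed 24 h; DMSO defines baseline.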

[16] = target: human RAR-related Orphan Receptor beta (RORb), RORB (gene 6096) (UniProt Q92753); assay: ATG_RORb_TRANS: Attagene TRANS-FACTORIAL HepG2 Assay for human RAR-related Orphan Receptor beta (RORb) (AID 2283010; active means hit-call score of the fitted dose curve at least 0.9, where 1 is the maximum)
Method in brief: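 In this TRANS-format test, human HepG2 cells express chimeric NR-Gal4 fusion proteins driving GAL4-UAS reporters. After 24 h dosing, reporter transcripts are measured by fluorescent RT-PCR/capillary electrophoresis, with DMSO as negative control.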

[17] = target: human Peroxisome Proliferator-activated Receptor alpha (PPARa), PPARA (gene 5465) (UniProt Q07869); assay: ATG_PPARa_TRANS: Attagene TRANS-FACTORIAL HepG2 Assay for human Peroxisome Proliferator-activated Receptor alpha (PPARa) (AID 2283001; active means hit-call score of the fitted dose curve at least 0.9, where 1 is the maximum;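 on AC50: potency for gain of reporter signal over DMSO so agonist or activator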)
Method in brief: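 Reporter transcripts from GAL4-UAS units in transfected HepG2 were quantified 24 h after dosing. Detection used reverse transcription, PCR, fluorescent primer extension and capillary electrophoresis, with DMSO as baseline.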

[18] = target: human Peroxisome Proliferator-activated Receptor delta (PPARd), PPARD (gene 5467) (UniProt Q03181); assay: ATG_PPARd_TRANS: Attagene TRANS-FACTORIAL HepG2 Assay for human Peroxisome Proliferator-activated Receptor delta (PPARd) (AID 2283002; active means hit-call score of the fitted dose curve at least 0.9, where 1 is the maximum)
Method in brief: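 Transient HepG2 transfection (multiple GAL4-UAS RTUs, chimeric receptor-Gal4); 24 h dosing; total RNA → oligo(dT) RT → PCR → 6-FAM primer extension → HpaI cut → CE. Positive direction vs DMSO.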

[19] = target: human Retinoic Acid Receptor gamma (RARg), RARG (gene 5916) (UniProt P13631); assay: ATG_RARg_TRANS: Attagene TRANS-FACTORIAL HepG2 Assay for human Retinoic Acid Receptor gamma (RARg) (AID 2283009; active means hit-call score of the fitted dose curve at least 0.9, where 1 is the maximum)
Method in brief: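 HepG2, RARg-GAL4 TRANS system, 24 h exposure; reporter mRNA by RT-PCR + CE fluorescence; increase over DMSO.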

[20] = target: Retinoic acid receptor alpha (Homo sapiens) (UniProt P10276); assay: ATG_RARa_TRANS: Attagene TRANS-FACTORIAL HepG2 Assay for human Retinoic Acid Receptor alpha (RARa) (AID 2283005; active means hit-call score of the fitted dose curve at least 0.9, where 1 is the maximum)
Method in brief: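 Reporter transcripts, measured by RT-PCR with fluorescent labeling and capillary electrophoresis after 24 h dosing, reflect activity of an exogenous human RARa–GAL4 fusion in transiently transfected HepG2. Fitted for increase relative to DMSO.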

Chain of Nuclear receptor subfamily 1 group I member 2 (Homo sapiens) (O75469 whole entry, looked up, the tested form may be a part): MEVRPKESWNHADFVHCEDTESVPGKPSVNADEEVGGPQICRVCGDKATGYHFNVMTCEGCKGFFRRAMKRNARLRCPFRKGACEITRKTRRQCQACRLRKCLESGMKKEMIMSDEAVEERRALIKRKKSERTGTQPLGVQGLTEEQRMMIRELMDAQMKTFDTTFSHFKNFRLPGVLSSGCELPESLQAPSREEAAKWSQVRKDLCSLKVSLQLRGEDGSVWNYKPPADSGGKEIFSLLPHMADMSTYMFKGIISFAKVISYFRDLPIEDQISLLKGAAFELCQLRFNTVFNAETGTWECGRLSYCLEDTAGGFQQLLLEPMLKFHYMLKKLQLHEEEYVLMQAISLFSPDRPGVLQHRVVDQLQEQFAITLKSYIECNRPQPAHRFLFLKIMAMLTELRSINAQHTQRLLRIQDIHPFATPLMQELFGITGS
Chain of Myc proto-oncogene protein (Homo sapiens) (P01106 whole entry, looked up): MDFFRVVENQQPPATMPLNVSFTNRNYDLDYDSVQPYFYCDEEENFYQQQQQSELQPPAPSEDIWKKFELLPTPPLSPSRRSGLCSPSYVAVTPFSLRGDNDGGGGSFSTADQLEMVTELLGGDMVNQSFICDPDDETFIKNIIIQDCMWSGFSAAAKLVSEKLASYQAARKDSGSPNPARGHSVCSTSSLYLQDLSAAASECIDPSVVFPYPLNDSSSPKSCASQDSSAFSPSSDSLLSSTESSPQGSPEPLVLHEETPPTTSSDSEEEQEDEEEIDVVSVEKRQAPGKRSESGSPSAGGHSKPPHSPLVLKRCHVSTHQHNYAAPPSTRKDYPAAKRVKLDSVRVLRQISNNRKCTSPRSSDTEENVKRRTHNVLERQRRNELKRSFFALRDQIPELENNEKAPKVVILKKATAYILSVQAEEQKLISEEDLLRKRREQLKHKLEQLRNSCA
Chain of human Peroxisome Proliferator-activated Receptor alpha (PPARa), PPARA (gene 5465) (Q07869 whole entry, looked up, the tested form may be a part): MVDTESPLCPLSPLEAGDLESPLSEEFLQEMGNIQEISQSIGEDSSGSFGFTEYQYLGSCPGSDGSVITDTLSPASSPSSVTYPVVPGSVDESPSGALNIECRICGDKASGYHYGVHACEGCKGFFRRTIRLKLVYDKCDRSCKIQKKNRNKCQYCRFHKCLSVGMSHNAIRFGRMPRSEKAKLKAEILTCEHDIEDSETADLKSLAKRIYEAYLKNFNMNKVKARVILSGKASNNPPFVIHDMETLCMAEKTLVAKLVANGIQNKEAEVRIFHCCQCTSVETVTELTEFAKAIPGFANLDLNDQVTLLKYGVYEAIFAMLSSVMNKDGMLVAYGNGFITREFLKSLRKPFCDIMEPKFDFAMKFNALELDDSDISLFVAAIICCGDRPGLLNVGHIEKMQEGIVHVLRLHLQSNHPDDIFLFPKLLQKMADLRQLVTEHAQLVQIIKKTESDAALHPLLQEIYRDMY
Chain of Peroxisome proliferator-activated receptor gamma (Homo sapiens) (P37231 whole entry, looked up): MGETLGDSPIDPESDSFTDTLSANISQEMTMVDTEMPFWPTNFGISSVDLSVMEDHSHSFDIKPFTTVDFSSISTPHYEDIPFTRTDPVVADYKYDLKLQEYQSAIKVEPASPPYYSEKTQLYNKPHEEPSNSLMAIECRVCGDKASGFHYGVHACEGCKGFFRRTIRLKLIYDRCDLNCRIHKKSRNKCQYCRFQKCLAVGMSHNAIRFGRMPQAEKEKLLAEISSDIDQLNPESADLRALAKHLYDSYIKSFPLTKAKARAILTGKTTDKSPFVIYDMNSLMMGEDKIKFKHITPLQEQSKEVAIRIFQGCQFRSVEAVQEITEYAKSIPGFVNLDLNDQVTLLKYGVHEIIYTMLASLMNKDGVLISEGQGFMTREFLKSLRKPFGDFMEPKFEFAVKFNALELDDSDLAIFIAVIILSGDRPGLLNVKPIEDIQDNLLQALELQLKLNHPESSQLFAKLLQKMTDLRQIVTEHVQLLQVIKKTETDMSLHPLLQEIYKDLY
Chain of human Peroxisome Proliferator-activated Receptor delta (PPARd), PPARD (gene 5467) (Q03181 whole entry, looked up, the tested form may be a part): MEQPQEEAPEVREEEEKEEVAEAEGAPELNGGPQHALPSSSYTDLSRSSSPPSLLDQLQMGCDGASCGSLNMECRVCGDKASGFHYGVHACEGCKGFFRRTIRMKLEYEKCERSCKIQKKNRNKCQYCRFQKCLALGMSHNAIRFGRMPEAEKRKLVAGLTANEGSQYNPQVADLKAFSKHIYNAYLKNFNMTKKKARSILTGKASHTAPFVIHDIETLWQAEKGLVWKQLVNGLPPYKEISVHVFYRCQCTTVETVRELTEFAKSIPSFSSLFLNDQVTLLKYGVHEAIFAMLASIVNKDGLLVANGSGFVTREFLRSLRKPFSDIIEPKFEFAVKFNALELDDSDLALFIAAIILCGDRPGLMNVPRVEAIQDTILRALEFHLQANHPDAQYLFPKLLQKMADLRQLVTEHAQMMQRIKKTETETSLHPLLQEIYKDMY
Chain of human RAR-related Orphan Receptor beta (RORb), RORB (gene 6096) (Q92753 whole entry, looked up, the tested form may be a part): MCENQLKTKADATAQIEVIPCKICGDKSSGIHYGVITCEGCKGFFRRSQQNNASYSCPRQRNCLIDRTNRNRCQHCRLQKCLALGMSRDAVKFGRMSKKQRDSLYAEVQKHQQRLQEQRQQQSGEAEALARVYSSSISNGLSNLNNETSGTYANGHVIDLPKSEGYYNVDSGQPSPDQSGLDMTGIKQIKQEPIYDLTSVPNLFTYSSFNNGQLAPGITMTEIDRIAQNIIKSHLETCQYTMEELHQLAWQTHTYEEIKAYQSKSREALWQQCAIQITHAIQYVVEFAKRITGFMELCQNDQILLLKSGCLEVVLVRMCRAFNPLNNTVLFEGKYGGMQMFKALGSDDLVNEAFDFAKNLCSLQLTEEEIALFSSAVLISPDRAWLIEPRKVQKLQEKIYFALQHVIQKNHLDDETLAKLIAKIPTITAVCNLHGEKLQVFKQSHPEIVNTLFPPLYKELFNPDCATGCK
Chain of Cellular tumor antigen p53 (Homo sapiens) (P04637 whole entry, looked up): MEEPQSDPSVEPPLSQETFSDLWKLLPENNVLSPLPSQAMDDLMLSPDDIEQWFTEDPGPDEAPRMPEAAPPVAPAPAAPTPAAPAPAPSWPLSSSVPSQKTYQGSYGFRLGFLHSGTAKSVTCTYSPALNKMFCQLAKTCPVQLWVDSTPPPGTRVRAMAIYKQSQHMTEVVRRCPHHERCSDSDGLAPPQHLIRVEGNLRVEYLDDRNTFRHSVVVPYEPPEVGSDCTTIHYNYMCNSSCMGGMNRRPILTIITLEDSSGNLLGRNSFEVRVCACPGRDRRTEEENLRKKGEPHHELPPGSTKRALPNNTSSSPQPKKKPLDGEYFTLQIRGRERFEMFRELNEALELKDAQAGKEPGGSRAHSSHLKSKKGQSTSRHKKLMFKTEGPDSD
Chain of human Retinoic Acid Receptor gamma (RARg), RARG (gene 5916) (P13631 whole entry, looked up, the tested form may be a part): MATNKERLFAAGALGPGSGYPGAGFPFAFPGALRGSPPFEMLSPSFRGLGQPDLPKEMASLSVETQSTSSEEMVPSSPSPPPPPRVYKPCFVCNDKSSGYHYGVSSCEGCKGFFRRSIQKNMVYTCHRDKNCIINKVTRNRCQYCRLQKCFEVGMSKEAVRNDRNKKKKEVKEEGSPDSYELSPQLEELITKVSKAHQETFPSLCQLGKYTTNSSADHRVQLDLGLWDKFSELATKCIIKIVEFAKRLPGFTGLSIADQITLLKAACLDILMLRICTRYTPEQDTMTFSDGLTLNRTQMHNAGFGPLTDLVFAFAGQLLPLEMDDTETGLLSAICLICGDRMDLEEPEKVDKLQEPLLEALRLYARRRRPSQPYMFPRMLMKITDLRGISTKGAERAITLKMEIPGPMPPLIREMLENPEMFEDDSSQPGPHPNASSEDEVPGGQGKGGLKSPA
Chain of Retinoic acid receptor alpha (Homo sapiens) (P10276 whole entry, looked up, the tested form may be a part): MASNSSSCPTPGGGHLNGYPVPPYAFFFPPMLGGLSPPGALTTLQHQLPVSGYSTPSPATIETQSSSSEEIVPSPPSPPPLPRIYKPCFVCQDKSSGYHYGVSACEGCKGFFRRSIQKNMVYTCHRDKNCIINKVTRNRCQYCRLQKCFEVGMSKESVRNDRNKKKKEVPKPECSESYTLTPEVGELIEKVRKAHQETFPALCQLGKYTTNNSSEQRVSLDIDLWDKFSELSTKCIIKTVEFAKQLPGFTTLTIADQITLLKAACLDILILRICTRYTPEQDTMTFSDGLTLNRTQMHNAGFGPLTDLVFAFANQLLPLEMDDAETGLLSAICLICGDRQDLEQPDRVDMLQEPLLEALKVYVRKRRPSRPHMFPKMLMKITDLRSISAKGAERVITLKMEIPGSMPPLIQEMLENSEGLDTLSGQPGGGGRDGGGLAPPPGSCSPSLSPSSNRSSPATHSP
Chain of human Retinoic Acid Receptor beta (RARb), RARB (gene 5915) (P10826 whole entry, looked up, the tested form may be a part): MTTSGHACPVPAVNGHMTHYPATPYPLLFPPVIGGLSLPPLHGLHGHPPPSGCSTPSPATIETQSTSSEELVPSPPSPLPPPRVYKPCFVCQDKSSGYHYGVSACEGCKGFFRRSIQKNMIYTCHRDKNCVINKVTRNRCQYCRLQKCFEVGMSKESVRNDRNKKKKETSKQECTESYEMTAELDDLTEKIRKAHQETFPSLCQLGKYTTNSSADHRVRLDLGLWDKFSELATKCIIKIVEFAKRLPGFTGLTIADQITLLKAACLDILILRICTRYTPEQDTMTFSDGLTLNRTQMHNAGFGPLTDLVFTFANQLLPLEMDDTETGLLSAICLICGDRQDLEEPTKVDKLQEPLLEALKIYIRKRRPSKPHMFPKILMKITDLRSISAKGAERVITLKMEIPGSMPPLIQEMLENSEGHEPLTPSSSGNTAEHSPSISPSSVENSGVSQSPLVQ

Compound: COc1cc(C=O)ccc1OC(=O)C(C)C
- outcome [1]: inactive
- outcome [2]: inactive
- outcome [3]: inactive
- outcome [4]: inactive
- outcome [5]: inactive
- outcome [6]: inactive
- outcome [7]: inactive
- outcome [8]: inactive
- outcome [9]: inactive
- outcome [10]: inactive
- outcome [11]: inactive
- outcome [12]: inactive
- outcome [13]: inactive
- outcome [14]: inactive
- outcome [15]: inactive
- outcome [16]: inactive

Compound: Cc1ccc(C(=O)c2cc(O)c(O)c([N+](=O)[O-])c2)cc1
- outcome [1]: inactive
- outcome [2]: inactive
- outcome [3]: inactive
- outcome [4]: inactive
- outcome [5]: inactive
- outcome [6]: inactive
- outcome [17]: inactive
- outcome [18]: inactive
- AC50 [14]: 17.5 µM (active)

Compound: CC(=O)Nc1ccccc1O
- outcome [1]: inactive
- outcome [2]: inactive
- outcome [3]: inactive
- outcome [4]: inactive
- outcome [5]: inactive
- outcome [6]: inactive
- outcome [7]: inactive
- outcome [8]: inactive
- outcome [9]: inactive
- outcome [10]: inactive
- outcome [11]: inactive
- outcome [13]: inactive
- outcome [14]: inactive
- outcome [15]: inactive

Compound: O=C(O)C[C@H](O)C[C@H](O)/C=C/c1c(C2CC2)nc2ccccc2c1-c1ccc(F)cc1
- outcome [1]: inactive
- outcome [2]: inactive
- AC50 [3]: 2.68 µM (active)
- outcome [4]: inactive
- outcome [5]: inactive
- outcome [6]: inactive
- outcome [7]: inactive
- AC50 [8]: 0.289 µM (active)
- outcome [9]: inactive
- AC50 [10]: 0.198 µM (active)
- outcome [17]: inactive
- outcome [11]: inactive
- AC50 [13]: 1.95 µM (active)
- AC50 [14]: 20.2 µM (active)
- outcome [15]: inactive
- outcome [16]: inactive

Compound: CC(C)(N)CO
- outcome [1]: inactive
- outcome [2]: inactive
- outcome [3]: inactive
- outcome [4]: inactive
- outcome [5]: inactive
- outcome [6]: inactive

Compound: C=C[Si](OCC)(OCC)OCC
- outcome [1]: inactive
- outcome [2]: inactive
- outcome [3]: inactive
- outcome [4]: inactive
- outcome [5]: inactive
- outcome [6]: inactive
- outcome [7]: inactive
- outcome [8]: inactive
- outcome [9]: inactive
- outcome [10]: inactive
- outcome [17]: inactive
- outcome [11]: inactive
- outcome [13]: inactive
- AC50 [15]: 2.2 µM (active)

Compound: CC1CCC(C(C)CS)CC1S (stereo unspecified)
- outcome [1]: inactive
- AC50 [2]: 52.4 µM (active)
- outcome [3]: inactive
- AC50 [4]: 33.4 µM (active)
- AC50 [5]: 26.1 µM (active)
- AC50 [6]: 52.6 µM (active)
- AC50 [7]: 36.7 µM (active)
- outcome [8]: inactive
- AC50 [9]: 30 µM (active)
- AC50 [10]: 30.3 µM (active)
- AC50 [17]: 53.7 µM (active)
- outcome [18]: inactive
- AC50 [11]: 27.4 µM (active)
- AC50 [13]: 25.7 µM (active)
- AC50 [14]: 41 µM (active)
- AC50 [15]: 2.84 µM (active)
- outcome [19]: inactive

Compound: Nc1cc([N+](=O)[O-])ccc1O
- outcome [1]: inactive
- outcome [2]: inactive
- outcome [3]: inactive
- AC50 [4]: 38.1 µM (active)
- outcome [5]: inactive
- outcome [6]: inactive
- outcome [7]: inactive
- outcome [8]: inactive
- outcome [9]: inactive
- AC50 [10]: 14.9 µM (active)
- outcome [10]: inactive
- outcome [17]: inactive
- outcome [18]: inactive
- outcome [11]: inactive
- outcome [13]: inactive
- outcome [14]: inactive
- outcome [15]: inactive
- outcome [16]: inactive

Compound: O=c1cc(-c2ccccc2)oc2cc(O)cc(O)c12
- outcome [1]: inactive
- outcome [2]: inactive
- AC50 [3]: 12.4 µM (active)
- AC50 [4]: 2.2 µM (active)
- outcome [5]: inactive
- AC50 [6]: 3.66 µM (active)
- outcome [17]: inactive
- outcome [18]: inactive
- outcome [20]: inactive
- outcome [15]: inactive
- outcome [19]: inactive

— PubChem BioAssay (EPA / NIEHS)
